# Reference: PubChem BioAssay (NCATS)
# Values joined by “and” are separate entries in the source; they are usually repeats but may differ in a detail not shown here. Equal values may be shown once. Inconclusive results are not listed. Values without a mark were called inactive. Active and inactive are the calls of the source. Calls come from the whole dose curve; as a rule, active = well fitted inhibition curve with a large enough effect; inconclusive = small, poorly fitted or top-dose-only effect; inactive = flat fitted curve, though single readings scatter. Where a SMILES comes first, the peptide text is derived from it. Bridges are numbered along the chain shown (N, C = ends). [ ]: non-standard residue; d: D form. The star is where a group is joined. X2 = CC[C@H](C)CCCCC(=O)*; Dab = NCC[C@H](N)C(=O)O
# Biological target: Voltage-gated inwardly rectifying potassium channel KCNH2 (Homo sapiens) (UniProt Q12809)
# Sequence (Q12809 whole entry, looked up): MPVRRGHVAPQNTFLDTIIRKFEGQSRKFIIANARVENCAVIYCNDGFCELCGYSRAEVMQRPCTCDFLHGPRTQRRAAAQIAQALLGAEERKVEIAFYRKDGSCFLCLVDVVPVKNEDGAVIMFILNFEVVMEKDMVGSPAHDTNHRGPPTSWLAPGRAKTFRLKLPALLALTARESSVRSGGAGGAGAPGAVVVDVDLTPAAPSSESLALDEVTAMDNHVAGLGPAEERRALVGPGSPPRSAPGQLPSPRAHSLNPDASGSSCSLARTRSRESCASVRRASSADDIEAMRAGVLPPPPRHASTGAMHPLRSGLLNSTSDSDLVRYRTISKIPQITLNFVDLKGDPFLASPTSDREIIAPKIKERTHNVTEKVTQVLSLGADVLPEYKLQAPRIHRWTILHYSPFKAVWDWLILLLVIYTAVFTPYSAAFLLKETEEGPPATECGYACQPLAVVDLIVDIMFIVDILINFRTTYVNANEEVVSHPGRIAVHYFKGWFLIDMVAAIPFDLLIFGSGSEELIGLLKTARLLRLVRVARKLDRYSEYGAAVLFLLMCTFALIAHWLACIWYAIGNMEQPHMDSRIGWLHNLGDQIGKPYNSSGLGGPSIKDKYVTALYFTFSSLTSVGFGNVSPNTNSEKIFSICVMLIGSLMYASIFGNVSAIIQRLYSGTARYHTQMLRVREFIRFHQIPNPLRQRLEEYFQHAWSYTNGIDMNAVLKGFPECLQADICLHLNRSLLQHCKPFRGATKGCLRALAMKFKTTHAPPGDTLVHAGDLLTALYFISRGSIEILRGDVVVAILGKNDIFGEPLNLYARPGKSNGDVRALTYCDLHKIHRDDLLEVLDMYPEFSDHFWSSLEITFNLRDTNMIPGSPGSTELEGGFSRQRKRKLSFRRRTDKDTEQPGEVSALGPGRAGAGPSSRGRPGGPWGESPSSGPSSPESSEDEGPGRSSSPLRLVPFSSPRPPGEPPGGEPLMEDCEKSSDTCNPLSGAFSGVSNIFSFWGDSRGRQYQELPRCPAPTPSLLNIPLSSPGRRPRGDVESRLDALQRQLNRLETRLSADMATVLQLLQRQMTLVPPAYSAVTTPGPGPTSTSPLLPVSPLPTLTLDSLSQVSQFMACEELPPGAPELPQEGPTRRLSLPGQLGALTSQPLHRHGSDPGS
# Assay: qHTS Assay for Small Molecule Inhibitors of the Human hERG Channel Activity (AID 588834);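 note: lower thallium flux fluorescence means stronger hERG block; nearly all actives have a fitted effect of over 50% in size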; for activity change, negative = inhibition: top concentration of the series differs between compounds
# Details: U2OS BacMam hERG, FluxOR thallium flux fluorescence; series mostly up to 46.1 µM; activity change, negative = inhibition: at the top concentration
# In short: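 Blockade is seen as reduced FluxOR thallium-flux fluorescence in U2OS cells expressing hERG from a BacMam construct, in Opti-MEM with 2% FCS. Concentration-response data fitted to the Hill equation for AC50.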
# % is set by controls: 0 for no effect and ±100 for the full control effect; potency is the fitted concentration of half-maximal effect.
SMILES,"activity change, negative = inhibition",Potency
CCC(Cc1c(I)cc(I)c(O)c1I)C(=O)O (stereo not drawn),0.941%,
CC(C)C[C@H](NC(=O)[C@@H](COC(C)(C)C)NC(=O)[C@H](Cc1ccc(O)cc1)NC(=O)[C@H](CO)NC(=O)[C@H](Cc1c[nH]c2ccccc12)NC(=O)[C@H](Cc1cnc[nH]1)NC(=O)[C@@H]1CCC(=O)N1)C(=O)N[C@@H](CCCN=C(N)N)C(=O)N1CCC[C@H]1C(=O)NNC(N)=O,15.7%,
O=C1C2CC3CC1CC(O)(C3)C2,4.5%,
O=C(O)[C@H]1CN(C/C=C/P(=O)(O)O)CCN1,12.7%,
CC(=O)Oc1cc(C(F)(F)F)ccc1C(=O)O,-4.16% [at 20.6 µM],
CC(=O)c1ccc2c(c1)N(CCCN1CCN(CCO)CC1)c1ccccc1S2,,7.08 µM (active)
Cn1cc(NC(=O)c2cc(NC(=O)c3cc(NC=O)cn3C)cn2C)cc1C(=O)NCCC(=N)N,21.5%,
O=C(O)CCC/C=C\C[C@@H]1[C@@H](/C=C/[C@@H](O)COc2cccc(Cl)c2)[C@H](O)C[C@@H]1O,-4.48%,
Oc1ccc(Cl)c2c1CCC2,7.71%,
CCCC(=O)O,29.4%,
CN=C1C=CC(=C(c2ccc(N(C)C)cc2)c2ccc(N(C)C)cc2)C=C1,,4.47 µM (active)
COc1cc(C)c(/C=C/C(C)=C/C=C/C(C)=C/C(=O)O)c(C)c1C,-41.8%,
CC(=O)OCC(=O)[C@@]1(O)CC[C@H]2[C@@H]3CCC4=CC(=O)CC[C@]4(C)C3=CC[C@@]21C,19.5%,
CC1=C[C@H](O)CC(C)(C)[C@H]1/C=C/C(C)=C/C=C/C(C)=C/C=C/C=C(C)/C=C/C=C(C)/C=C/C1=C(C)C[C@@H](O)CC1(C)C,7.71%,
CC(=O)OCC1=C(C(=O)O)N2C(=O)[C@@H](NC(=O)Cc3ccccc3)[C@H]2SC1,3.07%,
FCOC(C(F)(F)F)C(F)(F)F,-5.97%,
O=C1c2c(O)cccc2[C@H]([C@@H]2O[C@H](CO)[C@@H](O)[C@H](O)[C@H]2O)c2cc(CO)cc(O)c21,4.23%,
CCN(CC)CCOc1ccc2nc(N(C)C)sc2c1,1.46%,
CC(=O)N[C@@H]1C(O[C@H]2O[C@H](C(=O)O)C(O)[C@H](O)[C@H]2O)[C@H](O)[C@@H](CO)O[C@H]1O[C@@H]1C(C(=O)O)O[C@@H](O[C@H]2[C@H](O)[C@@H](CO)OC(O)[C@@H]2NC(C)=O)[C@H](O)[C@H]1O (stereo partly drawn),19.7%,

SMILES,"activity change, negative = inhibition",Potency
O=C(O)c1ccc(OCCn2ccnc2)cc1,13.7%,
FC(F)OC(Cl)C(F)(F)F (stereo not drawn),17.3%,
O=S(=O)(O)CC(S)CS (stereo not drawn),21.4%,
OCCCNc1ccccc1,0.463%,
CC[C@H](C)CCCCC(=O)N[C@@H](CCN)C(=O)N[C@H](C(=O)N[C@@H](CCN)C(=O)N[C@H]1CCNC(=O)[C@@H]([C@H](C)O)NC(=O)[C@H](CCN)NC(=O)[C@H](CCN)NC(=O)[C@H](CC(C)C)NC(=O)[C@@H](CC(C)C)NC(=O)[C@H](CCN)NC1=O)[C@@H](C)O (X2-[Dab]T[Dab][Dab][Dab][dL]L[Dab][Dab][dT]; lactam 4-C),1.35% [at 20.6 µM],
FC(F)(F)C(F)(F)C(F)(F)C(F)(F)C(F)(F)F,-1.84%,
Nc1ncnc2c1ncn2CCOCP(=O)(O)O,8.36%,
CC(=O)NCCCS(=O)(=O)O,34.8%,
CC(C)[C@@H]1CC[C@@H](C)C[C@H]1OC(=O)c1ccccc1O,5.36%,
NC(=O)OC[C@@H]1[C@H](NC(=O)/C(=N\OCC(=O)O)c2csc(N)n2)C(=O)N1S(=O)(=O)O,0.525%,
C=CCCCCCCCCC(=O)OC,-9.54%,
CCCCCCCCCCCCCCCCCC[N+](C)(C)CCC[Si](OC)(OC)OC,0.36%,
Cc1cc(-c2ccc(N=Nc3c(S(=O)(=O)O)cc4cc(S(=O)(=O)O)cc(N)c4c3O)c(C)c2)ccc1N=Nc1c(S(=O)(=O)O)cc2cc(S(=O)(=O)O)cc(N)c2c1O,16.9%,
C=C1C(CCl)(CCl)C2(Cl)C(Cl)C(Cl)C1(Cl)C2(Cl)Cl (stereo not drawn),,28.2 µM (active) and 15.8 µM (active)
CCCCC/C=C\CCC(=O)N[C@H]1[C@H](Oc2c3cc4cc2Oc2ccc(cc2Cl)[C@@H](O[C@@H]2O[C@H](CO)[C@@H](O)[C@H](O)[C@H]2NC(C)=O)[C@@H]2NC(=O)[C@H](NC(=O)[C@@H]4NC(=O)[C@H]4NC(=O)[C@@H](Cc5ccc(c(Cl)c5)O3)NC(=O)[C@H](N)c3ccc(O)c(c3)Oc3cc(O)cc4c3)c3ccc(O)c(c3)-c3c(O[C@H]4O[C@H](CO)[C@@H](O)[C@H](O)[C@@H]4O)cc(O)cc3[C@@H](C(=O)O)NC2=O)O[C@H](CO)[C@@H](O)[C@@H]1O,3.68% [at 20.6 µM],
Cc1cccc(C)c1Nc1ncccc1C(=O)O,-14.1%,
CO/N=C(\C(=O)N[C@@H]1C(=O)N2C(C(=O)O)=C(C[N+]3(C)CCCC3)CS[C@H]12)c1csc(N)n1,0.634%,
COc1ccccc1N1CCN(CCCC(=O)c2ccc(F)cc2)CC1,,1.41 µM (active)
OC[C@H]1O[C@@H](O[C@H]2[C@H](O)[C@@H](O)[C@H](O)O[C@@H]2CO)[C@H](O)[C@@H](O)[C@@H]1O,18.8%,
